Results published in PubChem BioAssay AID1159580 (chemical genetic matrix, 2015).
Screen size: about 5,500 compounds; about 2,000 (36%) were called active. Not shown: some 18% with an inconclusive outcome. Rule as the data show it: active = normalized growth mostly below about 0.91 (no sharp cut-off); inconclusive = no clear call, values can overlap the other calls; inactive = mostly above about 0.92. The list shows a part of the results.

Assay: chemical genetic growth profiling, strain panel (AID 1159580);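 also: tested at 20 µM; growth read once vehicle control cultures reached saturation at 30 °C; 1 = growth at the plate median or of vehicle wells; lower values mean less growth of the strain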
Details: growth OD

Measured: normalized growth

C[C@@H]1CC[C@@]2(OC1)OC1C(O)C3C4CC[C@H]5C[C@H](O[C@@H]6O[C@H](CO)[C@H](O[C@@H]7O[C@H](CO)[C@@H](O)[C@H](O[C@@H]8OC[C@@H](O)[C@H](O)[C@H]8O)[C@H]7O[C@@H]7O[C@H](CO)[C@H](O)[C@H](O[C@@H]8O[C@H](CO)[C@@H](O)[C@H](O)[C@H]8O)[C@H]7O)[C@H](O)[C@H]6O)[C@H](O)C[C@]5(C)C4CC[C@]3(C)C1[C@@H]2C (stereo partly specified)
inactive: S. cerevisiae deletion strains, locus YKL160W, strain elf1, stronger effect = lower value 1.01 | S. cerevisiae deletion strains, locus YKR026C, strain gcn3, stronger effect = lower value 1.03 | S. cerevisiae deletion strains, locus YKR091W, strain srl3, stronger effect = lower value 1.02 | S. cerevisiae deletion strains, locus YLL001W, strain dnm1, stronger effect = lower value 0.962 | S. cerevisiae deletion strains, locus YLL026W, stronger effect = lower value 1.01 | S. cerevisiae deletion strains, locus YLL041C, strain sdh2, stronger effect = lower value 1.02 | S. cerevisiae deletion strains, locus YLR027C, strain aat2, stronger effect = lower value 1.01 | S. cerevisiae deletion strains, locus YLR221C, strain rsa3, stronger effect = lower value 0.926 | S. cerevisiae deletion strains, locus YLR258W, strain gsy2, stronger effect = lower value 1.02 | S. cerevisiae deletion strains, locus YLR320W, strain mms22, stronger effect = lower value 0.985 | S. cerevisiae deletion strains, locus YLR342W, strain FKS1, stronger effect = lower value 0.991 | S. cerevisiae deletion strains, locus YLR357W, strain rsc2, stronger effect = lower value 0.875 | S. cerevisiae deletion strains, locus YLR370C, strain arc18, stronger effect = lower value 1.02 | S. cerevisiae deletion strains, locus YLR384C, strain iki3, stronger effect = lower value 1.04 | S. cerevisiae deletion strains, locus YML120C, strain ndi1, stronger effect = lower value 0.925 | S. cerevisiae deletion strains, locus YMR058W, strain fet3, stronger effect = lower value 1.01 | S. cerevisiae deletion strains, locus YMR125W, strain sto1, stronger effect = lower value 1.03 | S. cerevisiae deletion strains, locus YMR129W, stronger effect = lower value 1.03 | S. cerevisiae deletion strains, locus YMR205C, strain PFK2, stronger effect = lower value 0.977 | S. cerevisiae deletion strains, locus YNL071W, strain lat1, stronger effect = lower value 1.03 | S. cerevisiae deletion strains, locus YNL209W, strain ssb2, stronger effect = lower value 1.03 | S. cerevisiae deletion strains, locus YNL248C, strain rpa49, stronger effect = lower value 1.02 | S. cerevisiae deletion strains, locus YNL322C, strain KRE1 (second series), stronger effect = lower value 1.04 | S. cerevisiae deletion strains, locus YNR049C, strain mso1, stronger effect = lower value 1.03 | S. cerevisiae deletion strains, locus YOR001W, strain rrp6, stronger effect = lower value 0.939 | S. cerevisiae deletion strains, locus YOR070C, strain gyp1, stronger effect = lower value 1.02 | S. cerevisiae deletion strains, locus YOR080W, strain dia2, stronger effect = lower value 1.04 | S. cerevisiae deletion strains, locus YOR083W, strain WHI5, stronger effect = lower value 0.974 | S. cerevisiae deletion strains, locus YOR106W, strain vam3, stronger effect = lower value 0.919 | S. cerevisiae deletion strains, locus YOR265W, strain rbl2, stronger effect = lower value 1.04 | S. cerevisiae deletion strains, locus YOR270C, strain vph1, stronger effect = lower value 0.99 | S. cerevisiae deletion strains, locus YOR290C, strain snf2, stronger effect = lower value 0.964 | S. cerevisiae deletion strains, locus YPL051W, strain arl3, stronger effect = lower value 0.95 | S. cerevisiae deletion strains, locus YPL078C, strain atp4, stronger effect = lower value 0.968 | S. cerevisiae deletion strains, locus YPL240C, strain hsp82, stronger effect = lower value 1
active: S. cerevisiae deletion strains, locus YJR043C, strain POL32, stronger effect = lower value 0.0654 | S. cerevisiae deletion strains, locus YJR066W, strain TOR1, stronger effect = lower value -0.00057 | S. cerevisiae deletion strains, locus YKL009W, strain mrt4, stronger effect = lower value 0.0811 | S. cerevisiae deletion strains, locus YKL068W, stronger effect = lower value 0.0538 | S. cerevisiae deletion strains, locus YKL085W, strain MDH1 (second series), stronger effect = lower value 0.0597 | S. cerevisiae deletion strains, locus YKL085W, strain MDH1, stronger effect = lower value 0.0597 | S. cerevisiae deletion strains, locus YKR001C, strain vps1, stronger effect = lower value 0.0628 | S. cerevisiae deletion strains, locus YLR039C, strain RIC1, stronger effect = lower value 0.0908 | S. cerevisiae deletion strains, locus YLR058C, strain SHM2, stronger effect = lower value 0.0509 | S. cerevisiae deletion strains, locus YLR102C, strain apc9, stronger effect = lower value 0.0549 | S. cerevisiae deletion strains, locus YLR113W, strain HOG1, stronger effect = lower value 0.124 | S. cerevisiae deletion strains, locus YLR262C, strain YPT6 (second series), stronger effect = lower value 0.598 | S. cerevisiae deletion strains, locus YLR262C, strain YPT6, stronger effect = lower value 0.112 | S. cerevisiae deletion strains, locus YLR268W, strain sec22, stronger effect = lower value 0.0616 | S. cerevisiae deletion strains, locus YLR371W, strain rom2, stronger effect = lower value 0.0571 | S. cerevisiae deletion strains, locus YLR418C, strain cdc73, stronger effect = lower value 0.0973 | S. cerevisiae deletion strains, locus YML016C, strain PPZ1, stronger effect = lower value 0.0492 | S. cerevisiae deletion strains, locus YML032C, strain rad52, stronger effect = lower value 0.0633 | S. cerevisiae deletion strains, locus YML124C, strain tub3, stronger effect = lower value 0.0557 | S. cerevisiae deletion strains, locus YMR078C, strain ctf18, stronger effect = lower value 0.064 | S. cerevisiae deletion strains, locus YMR223W, strain ubp8, stronger effect = lower value 0.0562 | S. cerevisiae deletion strains, locus YMR263W, strain SAP30, stronger effect = lower value 0.055 | S. cerevisiae deletion strains, locus YMR307W, strain GAS1, stronger effect = lower value 0.13 | S. cerevisiae deletion strains, locus YNL067W, strain RPL9B, stronger effect = lower value 0.0474 | S. cerevisiae deletion strains, locus YNL153C, strain GIM3, stronger effect = lower value 0.0551 | S. cerevisiae deletion strains, locus YNL183C, strain NPR1, stronger effect = lower value -0.00129 | S. cerevisiae deletion strains, locus YNL233W, strain BNI4, stronger effect = lower value 0.0568 | S. cerevisiae deletion strains, locus YNL250W, strain rad50, stronger effect = lower value 0.0602 | S. cerevisiae deletion strains, locus YNL271C, strain bni1, stronger effect = lower value 0.0573 | S. cerevisiae deletion strains, locus YNL298W, strain CLA4, stronger effect = lower value 0.0588 | S. cerevisiae deletion strains, locus YNL307C, strain MCK1, stronger effect = lower value 0.063 | S. cerevisiae deletion strains, locus YNR052C, strain pop2, stronger effect = lower value 0.0596 | S. cerevisiae deletion strains, locus YOL006C, strain TOP1, stronger effect = lower value 0.131 | S. cerevisiae deletion strains, locus YOL012C, strain htz1 0.172 | S. cerevisiae deletion strains, locus YOL147C, strain pex11, stronger effect = lower value 0.0607 | S. cerevisiae deletion strains, locus YOR061W, strain CKA2, stronger effect = lower value 0.0464 | S. cerevisiae deletion strains, locus YOR069W, strain VPS5, stronger effect = lower value 0.05 | S. cerevisiae deletion strains, locus YOR136W, strain idh2, stronger effect = lower value 0.0668 | S. cerevisiae deletion strains, locus YOR144C, strain elg1, stronger effect = lower value 0.0588 | S. cerevisiae deletion strains, locus YOR184W, strain ser1, stronger effect = lower value 0.0693 | S. cerevisiae deletion strains, locus YOR231W, strain MKK1, stronger effect = lower value 0.0965 | S. cerevisiae deletion strains, locus YOR316C, strain cot1, stronger effect = lower value 0.0539 | S. cerevisiae deletion strains, locus YPL106C, strain sse1, stronger effect = lower value 0.671 | S. cerevisiae deletion strains, locus YPL241C, strain CIN2, stronger effect = lower value 0.0482 | S. cerevisiae deletion strains, locus YPL256C, strain CLN2, stronger effect = lower value 0.109 | S. cerevisiae deletion strains, locus YPR119W, strain clb2, stronger effect = lower value 0.0604 | S. cerevisiae deletion strains, locus YPR141C, strain kar3, stronger effect = lower value 0.0605 | S. cerevisiae deletion strains, locus YPR163C, strain tif3, stronger effect = lower value 0.0646 | S. cerevisiae deletion strains, locus YPR167C, strain met16, stronger effect = lower value 0.0578 | S. cerevisiae deletion strains, strain wtn01, stronger effect = lower value 0.0611 | S. cerevisiae strains, strain wild type, stronger effect = lower value 0.0496
